Results reported in ChEMBL document CHEMBL1961873, “Compounds: GSK PKIS; Assays: Nanosyn kinase panel” (2012).

What was measured:
[1] = target: T1, Mitogen-activated protein kinase 12 (Homo sapiens) (UniProt P53778); conditions: at 1 µM;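 note: values are averaged p38gamma kinase inhibition readings, compounds tested at 1 µM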
T1 sequence (whole entry): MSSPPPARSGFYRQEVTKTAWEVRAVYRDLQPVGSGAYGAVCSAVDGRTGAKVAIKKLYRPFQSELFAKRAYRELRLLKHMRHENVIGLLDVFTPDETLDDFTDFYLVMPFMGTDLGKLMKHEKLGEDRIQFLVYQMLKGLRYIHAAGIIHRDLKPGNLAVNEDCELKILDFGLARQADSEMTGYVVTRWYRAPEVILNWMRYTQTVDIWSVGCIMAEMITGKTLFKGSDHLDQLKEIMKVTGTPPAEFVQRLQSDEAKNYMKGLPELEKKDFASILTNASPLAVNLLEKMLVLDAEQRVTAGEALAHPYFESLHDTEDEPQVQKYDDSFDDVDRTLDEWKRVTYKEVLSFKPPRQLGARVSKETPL

[2] = target: SRSF protein kinase 1 (Homo sapiens) (UniProt Q96SB4); conditions: at 0.1 µM
[3] = target: SRSF protein kinase 1 (Homo sapiens) (UniProt Q96SB4); conditions: at 1 µM
[4] = target: Phosphatidylinositol 4,5-bisphosphate 3-kinase catalytic subunit alpha isoform (Homo sapiens) (UniProt P42336); conditions: at 0.1 µM
[5] = target: Phosphatidylinositol 4,5-bisphosphate 3-kinase catalytic subunit alpha isoform (Homo sapiens) (UniProt P42336); conditions: at 1 µM
[6] = target: T2, Phosphatidylinositol 4,5-bisphosphate 3-kinase catalytic subunit delta isoform (Homo sapiens) (UniProt O00329); conditions: at 0.1 µM
T2 sequence (whole entry): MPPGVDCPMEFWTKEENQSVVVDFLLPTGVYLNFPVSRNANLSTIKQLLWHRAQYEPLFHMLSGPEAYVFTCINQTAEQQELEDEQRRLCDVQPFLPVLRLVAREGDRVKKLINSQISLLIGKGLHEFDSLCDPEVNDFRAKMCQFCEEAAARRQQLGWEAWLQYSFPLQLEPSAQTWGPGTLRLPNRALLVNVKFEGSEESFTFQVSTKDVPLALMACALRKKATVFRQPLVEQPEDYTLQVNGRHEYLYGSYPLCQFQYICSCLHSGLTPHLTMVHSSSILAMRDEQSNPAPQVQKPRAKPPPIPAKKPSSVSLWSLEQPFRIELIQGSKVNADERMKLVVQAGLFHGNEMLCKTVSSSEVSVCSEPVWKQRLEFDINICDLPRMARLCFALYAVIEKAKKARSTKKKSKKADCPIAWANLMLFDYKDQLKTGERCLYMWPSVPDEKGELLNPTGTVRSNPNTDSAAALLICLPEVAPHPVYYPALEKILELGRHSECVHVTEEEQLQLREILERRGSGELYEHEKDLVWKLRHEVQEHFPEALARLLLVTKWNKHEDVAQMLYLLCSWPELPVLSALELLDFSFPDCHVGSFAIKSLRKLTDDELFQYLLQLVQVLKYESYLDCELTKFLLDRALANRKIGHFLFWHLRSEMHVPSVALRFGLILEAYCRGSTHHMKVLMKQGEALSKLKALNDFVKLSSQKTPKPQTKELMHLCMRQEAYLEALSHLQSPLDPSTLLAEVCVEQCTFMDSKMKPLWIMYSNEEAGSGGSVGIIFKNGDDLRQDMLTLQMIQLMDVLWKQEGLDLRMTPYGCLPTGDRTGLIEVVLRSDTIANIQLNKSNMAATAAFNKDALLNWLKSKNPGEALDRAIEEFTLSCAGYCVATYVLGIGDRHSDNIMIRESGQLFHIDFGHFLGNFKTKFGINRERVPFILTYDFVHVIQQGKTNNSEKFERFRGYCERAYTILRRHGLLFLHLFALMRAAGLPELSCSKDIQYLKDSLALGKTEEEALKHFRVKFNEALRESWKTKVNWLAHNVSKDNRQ

[7] = target: T2, Phosphatidylinositol 4,5-bisphosphate 3-kinase catalytic subunit delta isoform (Homo sapiens); conditions: at 1 µM
[8] = target: Phosphatidylinositol 4-kinase beta (Homo sapiens) (UniProt Q9UBF8); conditions: at 0.1 µM
[9] = target: Phosphatidylinositol 4-kinase beta (Homo sapiens) (UniProt Q9UBF8); conditions: at 1 µM
[10] = target: Sphingosine kinase 1 (Homo sapiens) (UniProt Q9NYA1); conditions: at 0.1 µM
[11] = target: Sphingosine kinase 1 (Homo sapiens) (UniProt Q9NYA1); conditions: at 1 µM
[12] = target: T3, Sphingosine kinase 2 (Homo sapiens) (UniProt Q9NRA0); conditions: at 0.1 µM
T3 sequence (whole entry): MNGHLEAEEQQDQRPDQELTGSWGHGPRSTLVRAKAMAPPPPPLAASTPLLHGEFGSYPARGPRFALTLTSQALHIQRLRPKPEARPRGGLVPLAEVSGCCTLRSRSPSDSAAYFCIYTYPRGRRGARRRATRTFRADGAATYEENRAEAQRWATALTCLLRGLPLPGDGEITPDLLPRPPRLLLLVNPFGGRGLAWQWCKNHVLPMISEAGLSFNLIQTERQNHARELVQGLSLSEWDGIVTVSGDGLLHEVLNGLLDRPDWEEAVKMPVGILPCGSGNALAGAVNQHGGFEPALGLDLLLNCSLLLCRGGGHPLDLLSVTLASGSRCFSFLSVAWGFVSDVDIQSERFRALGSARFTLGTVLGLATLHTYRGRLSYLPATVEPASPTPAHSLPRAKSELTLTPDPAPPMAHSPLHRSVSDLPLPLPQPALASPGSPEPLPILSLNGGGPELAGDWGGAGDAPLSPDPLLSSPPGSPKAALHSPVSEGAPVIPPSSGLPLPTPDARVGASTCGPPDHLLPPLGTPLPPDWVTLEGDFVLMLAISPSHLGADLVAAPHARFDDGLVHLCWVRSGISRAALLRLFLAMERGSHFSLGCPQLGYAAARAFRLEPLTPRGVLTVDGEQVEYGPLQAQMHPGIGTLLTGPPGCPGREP

[13] = target: T3, Sphingosine kinase 2 (Homo sapiens); conditions: at 1 µM
[14] = target: Casein kinase II subunit alpha (Homo sapiens) (UniProt P68400); conditions: at 0.1 µM
[15] = target: Casein kinase II subunit alpha (Homo sapiens) (UniProt P68400); conditions: at 1 µM
[16] = target: T4, Inhibitor of nuclear factor kappa-B kinase subunit alpha (Homo sapiens) (UniProt O15111); conditions: at 0.1 µM
T4 sequence (whole entry): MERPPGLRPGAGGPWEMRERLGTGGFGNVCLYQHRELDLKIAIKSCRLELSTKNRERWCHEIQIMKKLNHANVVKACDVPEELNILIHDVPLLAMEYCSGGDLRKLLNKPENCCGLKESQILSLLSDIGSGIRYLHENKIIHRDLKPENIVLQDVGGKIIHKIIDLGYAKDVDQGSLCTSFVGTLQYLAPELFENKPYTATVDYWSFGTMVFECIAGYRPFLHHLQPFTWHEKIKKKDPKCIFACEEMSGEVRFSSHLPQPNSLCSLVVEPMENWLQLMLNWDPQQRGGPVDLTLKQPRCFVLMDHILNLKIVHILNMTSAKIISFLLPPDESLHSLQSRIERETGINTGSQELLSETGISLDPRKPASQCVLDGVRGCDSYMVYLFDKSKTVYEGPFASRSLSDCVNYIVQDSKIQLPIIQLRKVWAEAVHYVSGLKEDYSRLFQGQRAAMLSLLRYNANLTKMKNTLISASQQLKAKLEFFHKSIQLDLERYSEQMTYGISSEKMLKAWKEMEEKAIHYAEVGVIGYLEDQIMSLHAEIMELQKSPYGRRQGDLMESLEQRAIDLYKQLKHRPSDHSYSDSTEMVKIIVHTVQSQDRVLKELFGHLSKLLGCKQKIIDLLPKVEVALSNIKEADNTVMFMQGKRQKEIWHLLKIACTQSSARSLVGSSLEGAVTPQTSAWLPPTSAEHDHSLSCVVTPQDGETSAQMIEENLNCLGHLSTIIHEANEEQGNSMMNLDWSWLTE

[17] = target: T4, Inhibitor of nuclear factor kappa-B kinase subunit alpha (Homo sapiens); conditions: at 1 µM
[18] = target: T5, Inhibitor of nuclear factor kappa-B kinase subunit beta (Homo sapiens) (UniProt O14920); conditions: at 0.1 µM
T5 sequence (whole entry): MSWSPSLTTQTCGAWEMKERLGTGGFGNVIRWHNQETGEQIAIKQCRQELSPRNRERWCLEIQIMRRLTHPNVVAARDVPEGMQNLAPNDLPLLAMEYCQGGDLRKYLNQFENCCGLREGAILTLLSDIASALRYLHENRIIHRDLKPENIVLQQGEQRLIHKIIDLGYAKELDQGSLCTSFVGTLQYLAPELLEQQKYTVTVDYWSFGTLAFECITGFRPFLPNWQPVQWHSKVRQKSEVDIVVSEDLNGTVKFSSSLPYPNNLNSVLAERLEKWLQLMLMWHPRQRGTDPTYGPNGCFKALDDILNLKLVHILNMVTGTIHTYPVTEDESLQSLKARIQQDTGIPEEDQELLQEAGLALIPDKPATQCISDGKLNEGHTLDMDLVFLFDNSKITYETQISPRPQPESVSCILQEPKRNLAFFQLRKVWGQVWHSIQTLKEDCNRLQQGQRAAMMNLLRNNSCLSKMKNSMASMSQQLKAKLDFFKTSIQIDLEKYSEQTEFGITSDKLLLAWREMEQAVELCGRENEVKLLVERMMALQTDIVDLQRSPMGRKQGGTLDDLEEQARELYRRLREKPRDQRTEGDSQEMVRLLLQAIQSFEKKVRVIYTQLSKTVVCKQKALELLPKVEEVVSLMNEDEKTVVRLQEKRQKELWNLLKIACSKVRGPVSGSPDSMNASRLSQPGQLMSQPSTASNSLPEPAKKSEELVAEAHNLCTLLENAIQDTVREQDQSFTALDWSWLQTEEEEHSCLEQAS

[19] = target: T5, Inhibitor of nuclear factor kappa-B kinase subunit beta (Homo sapiens); conditions: at 1 µM
[20] = target: T6, Inhibitor of nuclear factor kappa-B kinase subunit epsilon (Homo sapiens) (UniProt Q14164); conditions: at 0.1 µM;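 note: mean inhibition of IKKε reported, from the GSK PKIS dataset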
T6 sequence (whole entry): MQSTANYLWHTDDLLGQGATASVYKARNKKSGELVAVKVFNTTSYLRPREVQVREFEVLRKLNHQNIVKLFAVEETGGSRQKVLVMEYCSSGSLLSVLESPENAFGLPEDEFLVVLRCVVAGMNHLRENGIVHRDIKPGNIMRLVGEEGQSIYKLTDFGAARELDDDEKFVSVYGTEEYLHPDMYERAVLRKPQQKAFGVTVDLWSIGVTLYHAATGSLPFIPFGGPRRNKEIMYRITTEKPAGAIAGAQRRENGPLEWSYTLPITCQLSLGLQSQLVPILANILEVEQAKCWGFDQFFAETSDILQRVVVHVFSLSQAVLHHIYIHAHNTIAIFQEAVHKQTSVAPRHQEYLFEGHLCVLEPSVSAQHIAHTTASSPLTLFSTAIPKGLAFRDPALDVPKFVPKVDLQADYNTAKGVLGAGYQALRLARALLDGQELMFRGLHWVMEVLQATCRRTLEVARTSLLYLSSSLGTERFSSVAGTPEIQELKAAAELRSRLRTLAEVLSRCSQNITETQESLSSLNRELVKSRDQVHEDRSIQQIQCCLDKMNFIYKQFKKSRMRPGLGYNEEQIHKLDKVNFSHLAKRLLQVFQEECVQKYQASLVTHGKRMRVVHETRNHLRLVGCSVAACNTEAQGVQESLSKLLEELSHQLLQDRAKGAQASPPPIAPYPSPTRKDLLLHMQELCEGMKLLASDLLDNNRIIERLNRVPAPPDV

Sequence of Phosphatidylinositol 4,5-bisphosphate 3-kinase catalytic subunit alpha isoform (Homo sapiens) (P42336 whole entry, canonical isoform): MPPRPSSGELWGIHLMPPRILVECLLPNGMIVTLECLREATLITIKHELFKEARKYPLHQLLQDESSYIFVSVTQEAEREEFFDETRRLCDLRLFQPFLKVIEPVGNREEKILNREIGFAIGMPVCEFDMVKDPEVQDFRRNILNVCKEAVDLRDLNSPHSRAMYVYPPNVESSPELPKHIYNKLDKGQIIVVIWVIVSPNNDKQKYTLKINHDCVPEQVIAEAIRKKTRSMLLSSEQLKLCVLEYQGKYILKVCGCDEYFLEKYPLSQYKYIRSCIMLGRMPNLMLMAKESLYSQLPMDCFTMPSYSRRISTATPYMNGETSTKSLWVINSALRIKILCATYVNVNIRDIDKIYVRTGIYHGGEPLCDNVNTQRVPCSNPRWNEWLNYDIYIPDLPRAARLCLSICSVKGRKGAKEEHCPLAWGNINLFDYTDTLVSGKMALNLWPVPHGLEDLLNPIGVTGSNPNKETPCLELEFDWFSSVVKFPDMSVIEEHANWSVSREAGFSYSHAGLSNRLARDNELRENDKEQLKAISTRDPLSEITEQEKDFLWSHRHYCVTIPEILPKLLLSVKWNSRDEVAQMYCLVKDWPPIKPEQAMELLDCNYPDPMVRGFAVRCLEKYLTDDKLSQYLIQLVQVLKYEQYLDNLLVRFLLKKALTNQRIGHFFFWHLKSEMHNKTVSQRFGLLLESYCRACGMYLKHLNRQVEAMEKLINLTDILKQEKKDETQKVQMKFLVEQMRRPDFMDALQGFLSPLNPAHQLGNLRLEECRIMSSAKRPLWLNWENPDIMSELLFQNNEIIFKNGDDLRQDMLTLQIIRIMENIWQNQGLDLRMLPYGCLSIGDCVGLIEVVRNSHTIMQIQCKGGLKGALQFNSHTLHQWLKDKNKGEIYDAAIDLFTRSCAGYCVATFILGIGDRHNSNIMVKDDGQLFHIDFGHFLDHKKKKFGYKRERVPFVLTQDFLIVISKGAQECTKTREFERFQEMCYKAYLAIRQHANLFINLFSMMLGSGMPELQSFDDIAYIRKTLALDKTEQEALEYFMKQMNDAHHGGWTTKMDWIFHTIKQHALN
Sequence of SRSF protein kinase 1 (Homo sapiens) (Q96SB4 whole entry, canonical isoform): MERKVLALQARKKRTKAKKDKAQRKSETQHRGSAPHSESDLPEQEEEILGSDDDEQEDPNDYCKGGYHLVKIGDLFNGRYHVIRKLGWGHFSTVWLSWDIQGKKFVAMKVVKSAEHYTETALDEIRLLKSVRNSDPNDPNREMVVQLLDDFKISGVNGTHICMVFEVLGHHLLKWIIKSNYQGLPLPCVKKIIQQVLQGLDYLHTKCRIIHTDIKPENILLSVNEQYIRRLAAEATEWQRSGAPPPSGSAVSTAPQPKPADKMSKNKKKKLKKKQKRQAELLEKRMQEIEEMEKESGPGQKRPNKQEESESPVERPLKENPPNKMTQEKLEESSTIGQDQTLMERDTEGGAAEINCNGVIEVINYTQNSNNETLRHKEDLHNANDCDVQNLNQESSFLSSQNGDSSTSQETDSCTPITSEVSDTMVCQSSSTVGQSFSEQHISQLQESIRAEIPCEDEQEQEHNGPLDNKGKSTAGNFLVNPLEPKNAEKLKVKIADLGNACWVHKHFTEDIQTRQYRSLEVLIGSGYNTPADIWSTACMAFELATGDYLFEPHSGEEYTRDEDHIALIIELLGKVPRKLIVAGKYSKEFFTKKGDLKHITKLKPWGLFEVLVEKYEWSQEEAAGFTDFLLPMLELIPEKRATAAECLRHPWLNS
Sequence of Sphingosine kinase 1 (Homo sapiens) (Q9NYA1 whole entry): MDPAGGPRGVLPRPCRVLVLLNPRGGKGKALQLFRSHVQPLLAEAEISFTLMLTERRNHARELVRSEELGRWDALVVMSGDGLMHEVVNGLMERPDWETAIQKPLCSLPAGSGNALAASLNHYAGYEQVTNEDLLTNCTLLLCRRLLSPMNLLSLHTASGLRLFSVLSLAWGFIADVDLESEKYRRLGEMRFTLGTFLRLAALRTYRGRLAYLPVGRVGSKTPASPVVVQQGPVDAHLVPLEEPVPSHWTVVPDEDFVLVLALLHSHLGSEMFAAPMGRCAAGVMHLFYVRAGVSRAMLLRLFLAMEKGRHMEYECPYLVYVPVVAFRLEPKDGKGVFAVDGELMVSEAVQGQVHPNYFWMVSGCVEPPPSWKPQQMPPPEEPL
Sequence of Phosphatidylinositol 4-kinase beta (Homo sapiens) (Q9UBF8 2-816 limits assumed): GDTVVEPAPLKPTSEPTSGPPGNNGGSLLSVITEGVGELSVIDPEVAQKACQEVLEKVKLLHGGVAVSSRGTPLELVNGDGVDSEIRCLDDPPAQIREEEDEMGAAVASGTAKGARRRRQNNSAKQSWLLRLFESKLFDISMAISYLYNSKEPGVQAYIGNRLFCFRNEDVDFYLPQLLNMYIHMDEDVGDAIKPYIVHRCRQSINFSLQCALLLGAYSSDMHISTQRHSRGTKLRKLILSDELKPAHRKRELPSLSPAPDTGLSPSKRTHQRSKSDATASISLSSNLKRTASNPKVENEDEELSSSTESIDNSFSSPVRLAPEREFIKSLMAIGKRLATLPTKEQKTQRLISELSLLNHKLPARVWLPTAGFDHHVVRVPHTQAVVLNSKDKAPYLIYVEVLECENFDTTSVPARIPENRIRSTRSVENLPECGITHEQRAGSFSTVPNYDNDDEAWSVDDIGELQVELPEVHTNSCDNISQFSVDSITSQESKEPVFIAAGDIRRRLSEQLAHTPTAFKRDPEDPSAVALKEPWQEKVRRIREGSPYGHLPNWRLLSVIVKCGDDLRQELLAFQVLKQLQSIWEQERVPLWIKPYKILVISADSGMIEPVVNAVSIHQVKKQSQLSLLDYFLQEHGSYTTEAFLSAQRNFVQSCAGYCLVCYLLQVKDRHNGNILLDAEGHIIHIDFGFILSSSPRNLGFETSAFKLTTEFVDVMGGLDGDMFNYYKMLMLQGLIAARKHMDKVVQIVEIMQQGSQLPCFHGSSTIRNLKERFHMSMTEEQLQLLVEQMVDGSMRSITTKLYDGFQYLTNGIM
Sequence of Casein kinase II subunit alpha (Homo sapiens) (P68400 whole entry, looked up): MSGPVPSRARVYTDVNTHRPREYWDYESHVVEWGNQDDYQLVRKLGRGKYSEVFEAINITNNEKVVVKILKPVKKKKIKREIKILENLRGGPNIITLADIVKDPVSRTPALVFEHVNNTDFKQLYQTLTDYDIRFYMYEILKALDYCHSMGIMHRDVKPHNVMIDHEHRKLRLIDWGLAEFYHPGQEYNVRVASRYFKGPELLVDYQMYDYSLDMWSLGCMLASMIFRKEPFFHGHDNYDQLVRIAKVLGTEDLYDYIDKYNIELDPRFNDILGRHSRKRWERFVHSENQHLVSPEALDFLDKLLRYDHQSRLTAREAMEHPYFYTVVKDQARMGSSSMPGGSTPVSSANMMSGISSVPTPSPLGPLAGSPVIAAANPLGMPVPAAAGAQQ

| SMILES | inhibition [1] [%] | inhibition [2] [%] | inhibition [3] [%] | inhibition [4] [%] | inhibition [5] [%] | inhibition [6] [%] | inhibition [7] [%] | inhibition [8] [%] | inhibition [9] [%] | inhibition [10] [%] | inhibition [11] [%] | inhibition [12] [%] | inhibition [13] [%] | inhibition [14] [%] | inhibition [15] [%] | inhibition [16] [%] | inhibition [17] [%] | inhibition [18] [%] | inhibition [19] [%] | inhibition [20] [%] |
| --- | --- | --- | --- | --- | --- | --- | --- | --- | --- | --- | --- | --- | --- | --- | --- | --- | --- | --- | --- | --- |
| CN1CCC(n2cnc(-c3ccc(F)cc3)c2-c2ccnc(Nc3ccccc3)n2)CC1 | 9.03 | -1.25 | -1.27 | 1.36 | 1.8 | -0.07 | 4.79 | -0.93 | 1.36 | 1.77 | -6.88 | -0.42 | 0.78 | 3.62 | 8.56 | 6.78 | 1.62 | 2.83 | 3.93 | 3.59 |
| NS(=O)(=O)c1ccc(Nc2ncc(-c3ccccc3)o2)cc1 | 1.81 | -0.91 | 0.75 | 3.75 | 2.69 | 0.62 | 3.33 | -3.61 | 4.39 | 0.6 | 0 | -1.43 | -1.09 | 3.56 | 10.3 | 6.23 | 15.3 | 3.35 | 11.7 | 4.43 |
| CCc1nn2ncccc2c1-c1ccnc(NC2CC2)n1 | 3.05 | -1.37 | -0.37 | 1.28 | 1.26 | 0.07 | 0.87 | 5.11 | 8.09 | -2.72 | 0.9 | 0 | 0.3 | 1.46 | 4.59 | 3.61 | 6.96 | 4.78 | 3.76 | 4.47 |
| CCn1c(-c2nonc2N)nc2c(C#CC(C)(C)O)ncc(OC3CCNCC3)c21 | 3.11 | -3.24 | -2.54 | 2.27 | 1.82 | -0.02 | 0.63 | 4.47 | 0.66 | -1.2 | 4.1 | -2.62 | 0.82 | 5.58 | 2.13 | 3.92 | 0.96 | 4.3 | 5.45 | 79.5 |
| Cc1cccc2c1NC(=O)/C2=N\Nc1ccc(S(N)(=O)=O)cc1 | 0.72 | -0.92 | -1.02 | 2.47 | 1.9 | 1.83 | 3.28 | -4.22 | -2.85 | 0.78 | 1.88 | -0.11 | 0.27 | -0.53 | 0.34 | 2.87 | 0.58 | 2.93 | 3.79 | 3.32 |
| Fc1ccc(-c2nn3ccccc3c2-c2ccncc2)cc1 | 1.62 | -2.12 | -2.82 | 0.14 | 1.14 | 0.32 | 2.31 | -1.2 | 1.37 | -0.49 | -4.19 | 0.23 | -0.19 | -0.45 | 0.13 | 2.86 | -1.37 | 0.51 | 0.63 | 2.31 |
| CCOc1ccc2c(-c3ccnc(Nc4cccc(C(F)(F)F)c4)n3)cnn2n1 | 0.81 | -3.06 | -3.22 | 2.25 | 3.21 | -0.36 | 0.32 | -2.42 | -0.91 | 0.68 | -1.13 | 2.38 | -1.13 | 5.72 | 7.82 | 11.5 | 6.76 | 4.08 | 3.66 | 8.35 |
